Source: PubChem BioAssay
WRN helicase inh: WRN helicase (human) inhibition | Q14191 | WRN helicase unwinding, fluorescent forked duplex, kinetic | Potency, µM (highest dose often 114 µM), inactives show top-dose activity change, negative = inhibition, usual class: inhibitors | actives 0.46% (n = 360,000) | AID 651768; note: % is set by controls: 0 for no effect and ±100 for the full control effect; nearly all actives have a fitted effect of over 55% in size
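Primary qHTS, 1536-well format. 20 nM WRN + compound, 15 min RT; start with 100 nM forked fluorophore/quencher duplex, 2 mM ATP (final); kinetic read ex 525/em 598 nm.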
POLH inh: blocks human DNA polymerase eta activity; recombinant Pol eta, fluorescent DNA replication assay; Potency, µM (highest dose often 114 µM), without a hit: at the highest dose activity change, negative = inhibition, usual class: inhibitors; actives 1.2% (n = 390,000); note: % is set by controls: 0 for no effect and ±100 for the full control effect
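Pol eta at 10 nM preincubated with compounds 15 min at room temperature; reaction started with fluorescent substrate (50 nM final) and read kinetically at 0 and 10 min.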
FEN1 inh-1: human FEN1 inhibition; P39748; Recombinant FEN1 flap cleavage, fluorescence, 15 min; Potency, µM (titrated, usually from 114 µM), for the others: at the top dose activity change, negative = inhibition, actives largely listed as inhibitors; actives 0.35% (n = 390,000); AID 588795; note: % is set by controls: 0 for no effect and ±100 for the full control effect; nearly all actives have a fitted effect of over 65% in size
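Nuclease activity of 10 nM FEN1 was measured after 15 min of room-temperature exposure to titrated compounds, by adding 50 nM flap substrate and reading plates at 0 and 15 min.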
Pol iota inh: blocks human DNA polymerase iota activity | Q9UNA4 | Pol iota fluorescent replication assay, 10 min | Potency, µM (top dose mostly 115 µM), without a hit: top-dose activity, negative = inhibition, actives largely listed as inhibitors | actives 1% (n = 390,000) | AID 588590
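Pol iota at 10 nM preincubated 15 min with compounds at room temperature; reaction started with fluorescent substrate, 50 nM final. Fluorescence read kinetically at 0 and 10 min; buffer-only wells as negative control.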
Pol beta inh: inhibitors of human DNA polymerase beta. actives 1.3% (n = 340,000). Potency, µM (top dose mostly 114 µM), without a hit: at the highest dose activity change, negative = inhibition, hits mostly inhibitors. AID 485314. Pol beta primer extension/strand displacement, fluorescence kinetic. P06746; note: % is set by controls: 0 for no effect and ±100 for the full control effect
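Values derive from four-parameter Hill fits of normalized kinetic data: reads at 0 and 10 min following addition of 50 nM substrate to 10 nM Pol beta preincubated 15 min with compound.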
Pol kappa inh: inhibitors of human DNA polymerase kappa | purified Pol kappa, fluorescent DNA synthesis assay, 10 min | Potency, µM (series often up to 107 µM), for inactives: at the highest dose activity, negative = inhibition, hits mostly inhibitors | actives 0.53% (n = 400,000); note: % is set by controls: 0 for no effect and ±100 for the full control effect
Target sequence (Q9UBT6 whole entry, looked up): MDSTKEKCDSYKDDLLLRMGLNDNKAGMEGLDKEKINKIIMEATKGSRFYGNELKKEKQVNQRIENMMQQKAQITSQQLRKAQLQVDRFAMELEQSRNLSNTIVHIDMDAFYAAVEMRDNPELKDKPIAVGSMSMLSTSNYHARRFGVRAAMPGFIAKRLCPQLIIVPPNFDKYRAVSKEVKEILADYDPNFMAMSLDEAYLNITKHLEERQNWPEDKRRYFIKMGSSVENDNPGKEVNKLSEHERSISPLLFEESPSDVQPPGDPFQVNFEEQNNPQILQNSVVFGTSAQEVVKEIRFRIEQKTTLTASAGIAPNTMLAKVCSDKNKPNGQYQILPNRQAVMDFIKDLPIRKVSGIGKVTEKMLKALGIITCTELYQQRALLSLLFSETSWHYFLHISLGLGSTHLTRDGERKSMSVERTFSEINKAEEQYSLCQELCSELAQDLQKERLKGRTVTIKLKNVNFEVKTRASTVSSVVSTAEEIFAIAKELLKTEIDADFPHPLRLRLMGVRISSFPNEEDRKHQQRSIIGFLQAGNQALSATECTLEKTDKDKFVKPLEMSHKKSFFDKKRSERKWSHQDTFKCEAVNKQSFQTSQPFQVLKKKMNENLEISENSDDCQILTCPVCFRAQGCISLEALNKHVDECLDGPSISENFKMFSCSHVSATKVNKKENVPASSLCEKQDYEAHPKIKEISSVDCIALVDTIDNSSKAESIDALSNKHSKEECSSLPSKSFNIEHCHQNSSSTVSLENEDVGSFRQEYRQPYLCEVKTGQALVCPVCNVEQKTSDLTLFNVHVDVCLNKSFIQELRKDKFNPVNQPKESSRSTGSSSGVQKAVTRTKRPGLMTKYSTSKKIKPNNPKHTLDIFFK
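Pol kappa 10 nM + cpd, 15 min RT; start w/ substrate 50 nM final; fluorescence kinetic read, 0 and 10 min. Neg ctrl: buffer, no enzyme.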
FEN1 inh-2: confirmation of human FEN1 inhibitors; shares compounds with FEN1 inh-1; FEN1 flap cleavage, TAMRA/BHQ2 fluorogenic DNA substrate; Potency, µM, hits mostly inhibitors; actives 79% (n = 880); note: nearly all actives have a fitted effect of over 60% in size
Starred values were filed as active, the others as inactive; ? = inconclusive; . = no result given; [ ] = another dose, or the depositor's remark. An excerpt weighted towards active compounds, which were near 2.4% of everything screened. Calls come from the whole dose curve; as a rule, active = well fitted curve in the direction sought with a large enough effect; inconclusive = small, poorly fitted or top-dose-only effect, or another doubt; inactive = no such curve, though single readings can be large; an effect the other way counts as inactive or inconclusive. Potency is the fitted concentration of half-maximal effect.

SMILES	WRN helicase inh	POLH inh	FEN1 inh-1	Pol iota inh	Pol beta inh	Pol kappa inh	FEN1 inh-2
CN(C)c1ccc(/C=C2/C[N+](C)(C)C/C(=C/c3ccc(N(C)C)cc3)C2=O)cc1	20µM*	?	?	-19%	.	-25%	?
COc1ccc(C2c3cccn3CCN2S(=O)(=O)c2ccccc2[N+](=O)[O-])cc1OC (centres undefined)	.	-21%	8%	13%	2%	-1%[60.1 µM]	.
CC1(C)C(=O)Nc2ccccc2N1C(=O)COC(=O)c1ccc([N+](=O)[O-])o1	-29%	?	20µM*	-11%	.	-29%	19*
CCc1nnc(NC(=O)NC(C)(C)C)s1	7%	-12%	0%	0%	2%	6%	.
CC(C(=O)N1CCOCC1)(c1ccccc1)c1ccccc1	6%	-13%	-12%	3%[58.9 µM]	0%	-8%	.
COCCNC(=S)Nc1ccc(Cl)c(Cl)c1	-15%	-20%	-3%	13%	-2%	-10%	.
CCOC(=O)C1CCN(C(=O)C23CC4CC(CC(C4)C2)C3)CC1	-7%	7%	3%	3%	-9%	-17%	.
COc1cccc2nc3c(C(=O)NCCN(C)C)cccc3cc12	13%[11.6 µM]	?	13µM*	?	.	-46%	30*
COc1cc(N/C(N)=N/c2nc(C)cc(C)n2)cc(OC)c1	39%	0%	?	-10%	78%	-1%	54*
CN(C)CCCNc1ncnc2ccc(-c3ccc4c(c3)OCO4)cc12	.	.	.	.	.	.	30*
COc1ccc(C)cc1N/C(N)=N/c1nc(C)cc(C)n1	0%	-5%	-5%	9%	13%	-6%	.
CCc1ccc(NC(=S)/N=C(\N)Nc2nc(C)c3cc(CC)ccc3n2)cc1	0%	-7%	-20%	16%	-12%	-11%	.
O=C(c1ccccc1)N1CCN(C(=O)c2cccnc2)CC1	5%	5%	22%	-8%	-11%	-5%	.
COc1ccc2cc3cc(C(=O)N4CCN(c5ccc(C(C)=O)cc5)CC4)sc3nc2c1Cl	.	0%	-3%	14%	-5%	-4%[60.1 µM]	.
COc1ccc(CCNC(=O)COC(=O)c2ccc([N+](=O)[O-])o2)cc1	-15%	?	?	?	.	-9%	17*
Cc1nc2ccccc2c2nc3ccccc3n12	-5%	-7%	22µM*	?	?	-10%	27*
COc1cc(C(=O)NC2CCN(C)CC2)ccc1Nc1ncc2c(n1)N(C1CCCCC1)CCC(=O)N2C	-23%	-24%	?	?	.	-23%	38*
O=C(O)c1ccc(N2C(=O)CSC2=S)cc1	3%[11.6 µM]	0%	-3%	?	.	79µM*	?
CCOC(=O)C1Nc2ccc(C)cc2C2C=CCC12 (centres undefined)	-7%	-11%	-11%	?	.	-22%	.
CCN(CC)CCNC(=O)c1cc2c(-c3cccc(OC)c3)nn(C)c2s1	52%	-10%	?	?	71µM*	14%	38*
COc1cccc2c1C(=N)c1c(O)c3c(c(O)c1C2=O)CC(O)(C(C)=O)CC3OC1CC(N)C(O)C(C)O1 (centres undefined)	?	?	11µM*	?	.	?	24*
COC(=O)c1cc2n3ccccc3c(C)c(-c3ccccc3)c-2c1C(=O)OC	-33%	-8%	-23%	7%	18%	-4%	.
Cc1ccc(CSc2nnc(-c3cccnc3)o2)cc1	2%	-13%	-4%	17%	3%	-7%	.
CC(=O)Nc1ccc(NC(=O)COC(=O)c2ccc([N+](=O)[O-])o2)cc1	1%[11.6 µM]	?	20µM*	?	.	-28%	15*
O=C(c1ccc2c3c(cccc13)C(=O)N(O)C2=O)N1CCCCC1	-6%[11.6 µM]	-5%	11µM*	-4%	2%	1%	3*
SMILES	WRN helicase inh	POLH inh	FEN1 inh-1	Pol iota inh	Pol beta inh	Pol kappa inh	FEN1 inh-2
c1cncc(-c2nc(NCCCN3CCOCC3)c3c4c(sc3n2)CCC4)c1	-9%	-13%	?	92%	-10%	-16%	.
C=CCOc1cccc(C2C(C(=O)c3ccco3)=C(O)C(=O)N2Cc2ccncc2)c1 (centres undefined)	-2%	4%	-4%	9%	3%	-5%	.
Cc1c(C)c2cccnc2c2ncccc12	-7%[11.6 µM]	-4%	16µM*	-27%	.	-23%	43*
Cc1cc(C)nc(/N=C(\N)Nc2ccc3c(c2)OCCO3)n1	17%[57.1 µM]	3%	79µM*	13%	0%	26%	67*
O=C1c2ccccc2-c2nc3ccccc3cc21	-1%	-3%	-22%	90%	13%	-5%	.
CN(C)CCNc1ccc2nnn3c4ccc(O)cc4c(=O)c1c23	23%[11.6 µM]	?	13µM*	?	.	-42%	8.5*
Cc1cc(C)c2cccc(N)c2n1	10%	0%	2%	68%	33%	-15%	.
CCC1CCCCN1CCCNC(=O)c1cc2c(Cl)nc3ccc(C)cc3c2s1 (centres undefined)	.	8%	89µM*	-11%	-11%	9%	?
COC(=O)/C=C/c1ccc(-n2cncn2)cc1	2%	-14%	-4%	8%	3%	-3%	.
O=c1c2ccccc2nc2sc(Nc3ccc4c(c3)CNC4)nn12	.	.	.	.	.	.	38*
O=C(/C=C/c1ccc([N+](=O)[O-])cc1)c1ccco1	-10%	4%	23%	?	1%	-1%	.
CN1CCCC1CCNc1ccc2sc3ccccc3c(=O)c2c1 (centres undefined)	-30%	-28%	40µM*	?	.	-25%	38*
CCOc1cc(/C=C2\NC(=O)NC2=O)cc([N+](=O)[O-])c1O	-9%	-14%	-17%	55%	5%	-22%	.
CCC1=Nc2cc(C(=O)NCCc3ccc(OC)c(OC)c3)ccc2Sc2ccccc21	.	-18%	4%	9%	-8%	0%	.
O=C(Nc1ccc(N2CCN(C(=O)c3ccccc3)CC2)cc1)c1ccc([N+](=O)[O-])o1	-8%[11.6 µM]	?	-1%	?	25µM*	-20%	27*
CC(=O)OCCCNc1cc(Sc2nc3ccccc3s2)c2nonc2c1[N+](=O)[O-]	-20%	?	-20%	24%	9%	-6%	.
O=[N+]([O-])c1ccc(Oc2ncccn2)cc1	0%	-1%	-12%	-2%	.	-2%	.
CCN1C(=O)c2cccc3c(Cl)ccc(c23)C1=O	-4%	3%	-1%	109%	12%	5%	.
